Measurements: the supplement of paper PMC6555819

Assays:
Test in all cases: PBM binding z-score (relative to random genomic background probes); higher = stronger binding; sequences stand for … in GC…GCGATTGACAGCGTAGAATGAAGG
[1] = tested on: FXR:RXRa (NR concentration 270 nM, RXRa partner concentration 90 nM)
In short: (§1)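 Custom Agilent 4×180K protein-binding microarrays carried double-stranded probes. Their 34-nt variable regions held direct-repeat seeds, single-nucleotide variants, half-site ablations and random human genomic background sequences. Arrays were incubated 1 h with ligand-free nuclear receptor dimers in PBS pH 7.4, 2% milk, 0.02% Triton X-100, 1 mM DTT, 0.2 mg/mL BSA and 0.4 mg/ml salmon testes DNA. Antibodies against each partner (one per run) detected binding, and scanned fluorescence was regression-normalized. Binding z-scores use random background probes as reference.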

[2] = tested on: LXRa:RXRa (NR concentration 270 nM, RXRa partner concentration 90 nM)
In short: as §1

[3] = tested on: LXRa homodimer (NR concentration 270 nM)
In short: as §1

[4] = tested on: LXRb:RXRa (NR concentration 270 nM, RXRa partner concentration 90 nM)
In short: as §1

[5] = tested on: LXRb homodimer (NR concentration 270 nM)
In short: as §1

[6] = tested on: PPARa:RXRa (NR concentration 270 nM, RXRa partner concentration 90 nM)
In short: as §1

[7] = tested on: PPARg:RXRa (NR concentration 180 nM, RXRa partner concentration 90 nM)
In short: as §1

[8] = tested on: PPARg:RXRa 270nM:90nM, anti-RXR (NR concentration 270 nM, RXRa partner concentration 90 nM)
In short: as §1

[9] = tested on: PPARg:RXRa 30nM:10nM, anti-RXR (NR concentration 30 nM, RXRa partner concentration 10 nM)
In short: as §1

[10] = tested on: PPARg:RXRa 90nM:30nM, anti-RXR (NR concentration 90 nM, RXRa partner concentration 30 nM)
In short: as §1

Sequence	PBM binding z-score [1]	PBM binding z-score [2]	PBM binding z-score [3]	PBM binding z-score [4]	PBM binding z-score [5]	PBM binding z-score [6]	PBM binding z-score [7]	PBM binding z-score [8]	PBM binding z-score [9]	PBM binding z-score [10]
TGAATGAGGTTAAAGATCACGGAACGTGGCGTCG	3.68	2.87	-0.664	2.2	0.233	5.33	7.54	7.16	6.14	7.59
AATACAGGGGCATCGTAGGCCAGAGTACGCACAG	0.565	0.874	0.0851	1.04	0.436	1.06	1.13	0.622	0.174	0.275
AGAACGAGGGCAATGAGTTGATAGAACGGGTGGC	0.324	0.221	-0.321	-0.103	-0.564	0.984	1.53	0.857	0.188	0.62
GCGACTGGGGCATCAGCAGGTTACCTTAACTTAA	-0.0462	-0.17	-0.509	0.761	-0.96	1.16	0.496	0.878	-0.313	0.578
CGAACTAGGTCATCCAGGACAGTGGATACATTGA	4.72	2.32	0.245	1.99	0.307	4.9	7.83	5.84	4.33	5.96
GTACCAAGGGGAATAGGTCGTTGATGAGTAGGCG	-0.0504	0.00136	-0.0435	0.269	-0.418	1.3	0.915	1.15	0.0532	0.835
CCGACTGGGGCAAGGGTACCATAACGCACAGCCA	-0.555	-0.391	-0.264	-0.192	-1.39	1.5	4.24	4.92	2.6	4.6
AGTCAAAGTTCACTAGGTAGCGTAAGATTCAGCT	5.23	5.4	3.04	2.9	0.743	4.13	6.27	6.17	2.76	5.22
CCGACTGGGGCAGAAGGGTTACCATACCATCCGG	-0.34	-0.358	-0.422	-0.143	-0.958	0.847	1.13	1.14	-0.416	0.389
AGAACGAAGGCAATGAGTTGATAGCACGGGTGGC	-0.744	-0.976	-0.545	-0.999	-1.01	-0.613	0.809	-0.61	-0.619	-0.608
CAAACTAGGTCAAGAGGTCAAGGTCCGCTTCCCG	6.64	6.02	4.56	4.63	1.32	6.41	9.76	8.19	6.69	8.28
GCATATATGTAATACAAGGTGAAAGTCCGATTGT	0.416	0.403	0.269	0.457	0.00515	1.08	1.35	0.83	0.428	0.72
